Experimental findings from PubChem BioAssay are described below.

Test [1] can be described thus: anti-His antibody binders, primary screen, artefact control for SMM control protein annotation, biochemical, small-molecule microarray, 635 nm fluorescence (AID 1128).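 Further: score merges feature fluorescence with signal-to-noise for each printed compound spot.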 The following applies: anti-His Alexa647 antibody binding, higher = more signal.
Test [2] concerns Human papillomavirus type 1a E7 protein (residues 1-88). The experiment in a line: HPV1a E7 small-molecule binders, primary screen, biochemical, small-molecule microarray, residues 1-88, 635 nm (AID 1129). The following applies: small-molecule microarray binding, fluorescence 635 nm; higher = more signal.
The target of test [3] is Focal adhesion kinase 1 (Homo sapiens) (UniProt Q05397). Put plainly: small-molecule microarray binders of FAK, primary screen, biochemical, 635/667 nm fluorescence, BSA, DTT (AID 1130).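 Further: composite of spot emission at 667 nm and signal to noise over triplicate slides.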 The following applies: PTK2 binding, 635 nm fluorescence, higher = more signal.
Test [4] relates to Fibrinogen (Alexa647-labelled). The experiment in a line: fibrinogen binders on compound microarrays, profiling panel, artefact control for SMM control-protein annotation, biochemical, small-molecule microarray, 635/667 nm fluorescence (AID 1131).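 Further: z-score merges 667 nm fluorescence with per-spot signal-to-noise over triplicate slides.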 The following applies: fibrinogen-A647 binding fluorescence, higher = more signal.
Test [5] addresses Follistatin (Homo sapiens) (UniProt P19883). Put plainly: follistatin binders on small-molecule microarrays, primary screen, biochemical, small-molecule microarray, 635/667 nm fluorescence (AID 1132). The following applies: FST binding, 635 nm fluorescence, higher = more signal.
In test [6] the target is Fibroblast growth factor 2 (Homo sapiens) (UniProt P09038). Put plainly: FGF2 binders on small-molecule microarrays, primary screen, biochemical, small-molecule microarray, 635/667 nm fluorescence (AID 1133). The following applies: small-molecule microarray binding, FGF2, fluorescence 635/667; higher = more signal.
Test [7] in a line: mitochondrial membrane potential change in A549 cells, profiling panel, cell-based, JC-1 fluorescence, basal, 24 h, 100 nL (AID 1138).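 Further: A549 lung adenocarcinoma cells under basal conditions with no added stimulus; test concentration not given here.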 The following applies: higher = more signal.
The next test concerns Lefty1. The experiment in a line: Lefty1 binders on small-molecule microarrays, primary screen, biochemical, small-molecule microarray, 635/667 nm fluorescence (AID 1139). The following applies: small-molecule microarray binding, fluorescence 635/667; higher = more signal.
Test [8] relates to wheat germ agglutinin (Triticum aestivum), Alexa647-labelled. The experiment in a line: wheat germ agglutinin binders on compound microarrays, profiling panel, artefact control for SMM control-protein annotation, biochemical, small-molecule microarray, 635/667 nm fluorescence (AID 1140).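 Further: score merges 667 nm feature emission with signal to noise over triplicate slides.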 The following applies: WGA-A647 binding, 635 nm fluorescence, higher = more signal.
The target in test [9] is Luciferin 4-monooxygenase (Photinus pyralis) (UniProt P08659). The experiment in a line: firefly luciferase enzyme inhibitors, primary screen, biochemical, luminescence, purified enzyme, 2006 set (AID 1141).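 Further: cell-free assay with purified firefly luciferase at 100 ng per well in PBS; test concentration not given here.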 The following applies: SteadyGlo luminescence, 30 min, higher = more signal, called active from +8 up or from −8 down.
In test [10] the test system is Wnt5a (protein binding on small-molecule microarray). Put plainly: Wnt5a binders on small-molecule microarray, primary screen, biophysical, 635/667 nm fluorescence (AID 1142).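 Further: fluorescence read at 667 nm with signal to noise per printed feature.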 The following applies: 635 nm fluorescence, higher = more signal.
Test [11] can be described thus: cell viability in Huh7 cells, primary screen, cytotoxicity control for HCV replication inhibitor project, CellTiter-Glo luminescence, basal, 48 h (AID 1143).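 Further: Huh7 hepatoma cells carrying a hepatitis C replication reporter with no stimulus; test concentration not given here.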 The following applies: Huh7 HCV replicon, higher = more signal, called active from +8 up or from −8 down. On the technique in general: In ATP-based viability assays light output follows the ATP content of the culture.

A short description of test [12]: P. aeruginosa biofilm formation inhibitors, primary screen, PAO1 strain, BacTiter-Glo luminescence, LB-PBS (AID 1144). The following applies: 12 h, higher = more signal.
Test [13] can be described thus: CREB reporter modulators without forskolin, primary screen, cell-based, PC12, CRE-LacZ reporter, unstimulated (AID 1145). The following applies: no forskolin, luminescence, 4.5 h, higher = more signal, called active from +8 up or from −8 down.
Test [14] in a line: CREB reporter modulators under forskolin, primary screen, cell-based, PC12, CRE-LacZ reporter, forskolin-stimulated (AID 1146).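 Further: PC12 cells with 6xCRE LacZ reporter stimulated by forskolin 10 µM; beta-galactosidase reporter signal reflecting CREB driven transcription.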 The following applies: luminescence, 4.5 h, higher = more signal, called active from +8 up or from −8 down.
The target in test [15] is Streptavidin (Streptomyces avidinii) (UniProt P22629). Put plainly: streptavidin binders on small-molecule microarray, primary screen, artefact control for SMM compound annotation, biophysical, 635/667 nm fluorescence (AID 1147).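 Further: signal reflects streptavidin binding to arrayed compounds as a control protein.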 The following applies: streptavidin binding, higher = more signal.
Test [16] is described as follows: small-molecule binders of probe aInhba, primary screen, biochemical, small-molecule microarray, 635/667 nm fluorescence (AID 1148).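 Further: score merges 667nm spot fluorescence with signal-to-noise for antibody binding to printed compounds.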 The following applies: higher = more signal.
The target of test [17] is Torsin-1A (Homo sapiens) (UniProt O14656). Put plainly: torsin A binders from cell lysate, primary screen, small-molecule microarray, wild-type, 635/667 nm (AID 1149). The following applies: COS7 hTOR1A-WT lysate, 635 nm fluorescence, higher = more signal.
For test [18] the target is unchanged. The experiment in a line: small-molecule binders of mutant TOR1A in lysate, primary screen, cell lysate, small-molecule microarray, COS7 lysate, 635/667 nm fluorescence (AID 1150).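 Further: score pools 667 nm emission and signal to noise measuring lysate protein binding.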 The following applies: COS7 hTOR1A mutant lysate, 635 nm fluorescence, higher = more signal.
Test [19] concerns Sonic hedgehog protein (Shh). The experiment in a line: small-molecule binders of Shh protein, primary screen, biochemical, small-molecule microarray, 635/667 nm fluorescence (AID 1151).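 Further: Shh protein binding to compounds spotted on small-molecule microarray slides; score combines spot fluorescence intensity with signal-to-noise across triplicate slides.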 The following applies: small-molecule microarray binding, 635 nm fluorescence; higher = more signal.

Several values for one entry are separate records, joined by “and”; a condition that tells them apart may be missing. Equal entries are not always repeated. Activity calls are given as the source filed them. Unless noted, how the calls were made is not given here.

Chain of Torsin-1A (Homo sapiens) (O14656 whole entry, looked up): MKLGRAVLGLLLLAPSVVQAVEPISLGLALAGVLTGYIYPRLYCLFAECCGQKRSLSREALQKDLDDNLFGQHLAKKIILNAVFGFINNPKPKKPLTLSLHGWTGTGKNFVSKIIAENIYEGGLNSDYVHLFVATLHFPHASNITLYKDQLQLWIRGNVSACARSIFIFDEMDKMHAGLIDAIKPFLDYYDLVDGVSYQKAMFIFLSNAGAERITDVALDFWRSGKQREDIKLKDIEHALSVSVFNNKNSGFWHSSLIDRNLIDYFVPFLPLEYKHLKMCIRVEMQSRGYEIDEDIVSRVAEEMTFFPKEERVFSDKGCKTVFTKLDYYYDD
Chain of Luciferin 4-monooxygenase (Photinus pyralis) (P08659 whole entry, looked up): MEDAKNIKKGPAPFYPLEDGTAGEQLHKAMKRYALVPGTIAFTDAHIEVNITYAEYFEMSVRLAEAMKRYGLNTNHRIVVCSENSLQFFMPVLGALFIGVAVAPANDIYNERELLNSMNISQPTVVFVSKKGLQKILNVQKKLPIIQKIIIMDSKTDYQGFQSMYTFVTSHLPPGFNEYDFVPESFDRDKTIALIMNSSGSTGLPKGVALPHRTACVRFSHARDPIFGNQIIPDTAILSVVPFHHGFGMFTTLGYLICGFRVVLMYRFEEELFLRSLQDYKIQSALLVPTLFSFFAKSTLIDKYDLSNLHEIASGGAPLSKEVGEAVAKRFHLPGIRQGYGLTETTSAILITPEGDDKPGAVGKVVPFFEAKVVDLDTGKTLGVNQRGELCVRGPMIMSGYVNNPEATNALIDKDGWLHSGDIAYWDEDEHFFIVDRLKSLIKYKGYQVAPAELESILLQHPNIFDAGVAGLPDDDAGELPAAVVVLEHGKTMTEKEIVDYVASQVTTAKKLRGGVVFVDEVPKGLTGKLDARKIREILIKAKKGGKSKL
Chain of Focal adhesion kinase 1 (Homo sapiens) (Q05397 whole entry, looked up): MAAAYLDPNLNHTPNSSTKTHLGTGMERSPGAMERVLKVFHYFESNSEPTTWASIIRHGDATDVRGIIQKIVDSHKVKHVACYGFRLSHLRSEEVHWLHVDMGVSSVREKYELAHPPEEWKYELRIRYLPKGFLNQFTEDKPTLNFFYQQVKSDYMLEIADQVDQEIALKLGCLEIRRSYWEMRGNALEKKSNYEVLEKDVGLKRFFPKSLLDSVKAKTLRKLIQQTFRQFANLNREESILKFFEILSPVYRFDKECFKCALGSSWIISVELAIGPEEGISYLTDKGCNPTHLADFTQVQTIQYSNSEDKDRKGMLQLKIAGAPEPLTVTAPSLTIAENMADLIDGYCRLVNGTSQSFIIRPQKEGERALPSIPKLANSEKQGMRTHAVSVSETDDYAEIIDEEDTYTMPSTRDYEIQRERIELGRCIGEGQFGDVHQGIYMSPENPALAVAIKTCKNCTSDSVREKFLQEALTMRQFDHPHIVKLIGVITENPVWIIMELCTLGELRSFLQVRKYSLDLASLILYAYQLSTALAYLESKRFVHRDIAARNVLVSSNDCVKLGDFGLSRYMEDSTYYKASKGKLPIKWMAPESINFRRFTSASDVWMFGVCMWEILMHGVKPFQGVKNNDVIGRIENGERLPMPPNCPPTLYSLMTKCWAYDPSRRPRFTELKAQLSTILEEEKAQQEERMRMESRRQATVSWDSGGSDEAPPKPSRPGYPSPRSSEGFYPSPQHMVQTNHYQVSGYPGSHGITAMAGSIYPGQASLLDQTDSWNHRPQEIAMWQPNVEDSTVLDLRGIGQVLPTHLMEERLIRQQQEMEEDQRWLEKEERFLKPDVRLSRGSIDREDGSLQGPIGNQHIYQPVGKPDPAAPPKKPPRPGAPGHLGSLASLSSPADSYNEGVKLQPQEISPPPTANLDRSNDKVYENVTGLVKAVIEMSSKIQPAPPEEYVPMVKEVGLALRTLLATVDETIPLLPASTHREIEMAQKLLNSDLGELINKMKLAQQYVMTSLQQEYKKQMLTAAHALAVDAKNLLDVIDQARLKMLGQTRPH
Chain of Follistatin (Homo sapiens) (P19883 whole entry, looked up): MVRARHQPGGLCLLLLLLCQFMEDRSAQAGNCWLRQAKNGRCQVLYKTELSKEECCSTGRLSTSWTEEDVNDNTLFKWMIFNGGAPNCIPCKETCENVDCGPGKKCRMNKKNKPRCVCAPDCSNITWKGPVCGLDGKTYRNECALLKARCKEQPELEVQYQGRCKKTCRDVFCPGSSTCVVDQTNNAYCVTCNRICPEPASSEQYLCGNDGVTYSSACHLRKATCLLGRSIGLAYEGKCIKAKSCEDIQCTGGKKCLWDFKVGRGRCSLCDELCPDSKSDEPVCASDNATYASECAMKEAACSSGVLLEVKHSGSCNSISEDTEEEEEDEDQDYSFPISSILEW
Chain of Fibroblast growth factor 2 (Homo sapiens) (P09038 whole entry, looked up): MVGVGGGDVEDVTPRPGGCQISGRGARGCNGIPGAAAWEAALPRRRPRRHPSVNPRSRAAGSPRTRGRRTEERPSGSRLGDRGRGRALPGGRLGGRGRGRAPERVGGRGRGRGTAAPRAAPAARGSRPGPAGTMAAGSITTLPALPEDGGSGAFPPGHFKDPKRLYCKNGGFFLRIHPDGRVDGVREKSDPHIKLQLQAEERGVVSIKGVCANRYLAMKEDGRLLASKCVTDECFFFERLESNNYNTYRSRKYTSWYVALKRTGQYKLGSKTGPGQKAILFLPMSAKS
Chain of Streptavidin (Streptomyces avidinii) (P22629 whole entry, looked up): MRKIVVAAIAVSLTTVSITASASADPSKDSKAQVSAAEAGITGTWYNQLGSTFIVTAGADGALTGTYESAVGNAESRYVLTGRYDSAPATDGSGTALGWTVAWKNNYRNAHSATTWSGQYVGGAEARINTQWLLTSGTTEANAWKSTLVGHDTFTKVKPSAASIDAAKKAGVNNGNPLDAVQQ

Take `C=CCN(CCCCC)C(=O)C(c1cccs1)N(CCOCCO)C(=O)/C=C\C(=O)O` (stereo not given): the composite z-score in test [1] is -0.635 and -0.348; in test [2] it was -1.05 and -0.826; in test [3], -0.759 and 0.926; in test [4], -1.57 and -1.63; in [5], -2.22 and -1.47; in test [6], -1.77 and -1.79. The composite z-score in the test on Lefty1 is -0.99 and -1.37; in test [8], -0.539 and 0.579; in test [10], -0.845 and -0.857; in test [15] it was -0.986 and -1.14; in test [16], -0.312 and -0.204; with Torsin-1A (Homo sapiens) [17], -2.06 and -2.03. Also, the composite z-score in the test with Torsin-1A (Homo sapiens) [18] was -1.74 and -2.07; in [19], -0.556 and -0.586. In addition, the z-score in test [7] is 1.34 and 0.685; in test [9], -4.23 (inactive) and -3.13 (inactive); in test [11], -0.103 (inactive) and -0.0586 (inactive); in test [12], -1 (inactive) and -1.11 (inactive); in [13], -0.0778 (inactive) and -0.35 (inactive); in test [14] it was 0.941 (inactive) and -0.947 (inactive).
`CCOC(=O)[C@@H]1CC=C2CC1C(=O)N1CCC[C@@H]1[C@H]2O[Si](C)(C)C(C)(C)C` (stereo not given in full): the composite z-score in test [1] was -1.02 and -0.542; in [2] it was -0.419 and -0.434; in test [3] it was -0.758 and -0.489; in test [4], -0.454 and -1.61; in test [5] it was -0.76 and -0.645; in test [6], -0.424 and -0.469. Moreover, the composite z-score was -0.224 and -0.132 with Lefty1; -0.992 and -0.976 in [8]; -0.12 and -0.752 in test [10]; -0.759 and -2.05 in test [15]; 0.027 and -0.319 in test [16]; -0.408 and -2.35 with Torsin-1A (Homo sapiens) [17]. Besides, the composite z-score with Torsin-1A (Homo sapiens) [18] was -0.0943 and -2.33; in test [19] it was -0.085 and -0.0655. For the same compound, the z-score is -0.827 and -0.338 in test [7]; 0.0411 (inactive) and 0.838 (inactive) in test [9]; 0.856 (inactive) and -3.46 (inactive) in test [11]; 0.318 (inactive) and 0.0257 (inactive) in [12]; -0.692 (inactive) and -1.5 (inactive) in test [13]; 1.25 (inactive) and -1.04 (inactive) in test [14].
Consider `CCOC(=O)NN=C1C[C@@H](O)[C@@H](O)[C@@H]2[C@@H]3C(=O)N(Cc4ccc5c(c4)OCO5)C(=O)[C@@H]3CC[C@@H]12`, for which the composite z-score in test [1] was 0.0648; in test [2] it was 0.449; in test [3], -0.0156; in test [4] it was 0.669; in test [5] it was 0.0164; in test [6], 0.197. The composite z-score with Lefty1 was 0.225; in test [8], 0.626; in test [10] it was -0.0968; in test [15], 0.79; in test [16] it was -0.179; in the test with Torsin-1A (Homo sapiens) [17] it was 0.39. In addition, the composite z-score in the test with Torsin-1A (Homo sapiens) [18] came to 0.0143; in test [19] it was 0.191. Besides, the z-score is 1.06 in test [7]; 0.556 (inactive) in test [9]; -0.299 (inactive) in test [11]; 1.43 (inactive) in test [12]; -0.293 (inactive) in [13]; -0.341 (inactive) in test [14].
For `CO[C@H]1COC(=O)CC=C[C@@H](C)COC(=O)[C@H](CCSC)NC(=O)CC=C[C@@H]1C`, the composite z-score was 0.512 and -0.138 in test [1]; -0.375 and -0.74 in test [2]; 0.285 and -0.776 in test [3]; -1.19 and -1.63 in test [4]; 1.5 and 1.58 in test [5]; 1.97 and 1.78 in [6]. For the same compound, the composite z-score with Lefty1 was 1.79 and 1.82; in [8], -0.353 and -1.42; in test [10], 0.748 and 0.382; in test [15], -0.909 and -1.04; in test [16], -0.0645 and -0.341; with Torsin-1A (Homo sapiens) [17], 3.27 and 3.04. Moreover, the composite z-score was 3.74 and 3.09 in the test with Torsin-1A (Homo sapiens) [18]; 1.74 and 2.35 in test [19]. Besides, the z-score in test [7] was -1.26 and 0.523; in [9], -0.142 (inactive) and -0.463 (inactive); in [11] it was -1.11 (inactive) and -1.94 (inactive); in [12], -0.2 (inactive); in test [13], -0.473 (inactive) and 0.882 (inactive); in test [14], -0.367 (inactive) and -0.742 (inactive).
